In article PMC11574364:

What was measured:
Test in all cases: protein domain microarray probed with biotinylated miRNA; Domain array: 20 mM Tris-HCl pH 7.4, 200 mM KCl, 0.2 mM EDTA, 0.05% NP40, 2 ug/ul heparin, overnight 4 C. ORF array: PBS pH 7.0 with RNase inhibitor, 100 ng RNA; high values mean tight binding
Details in all cases: ssRNA
RBM19(5-6) = target: T1, RBM19(5-6) (Homo sapiens, UniProt Q9Y4C8)
T1 sequence: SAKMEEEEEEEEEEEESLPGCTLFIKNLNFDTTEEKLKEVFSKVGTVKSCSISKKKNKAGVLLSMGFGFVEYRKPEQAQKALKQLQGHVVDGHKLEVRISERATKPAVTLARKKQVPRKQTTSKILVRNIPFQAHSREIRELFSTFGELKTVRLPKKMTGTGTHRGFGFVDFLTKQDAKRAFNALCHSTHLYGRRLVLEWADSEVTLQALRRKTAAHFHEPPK

SSB = target: T2, SSB (Homo sapiens, UniProt P05455)
T2 sequence: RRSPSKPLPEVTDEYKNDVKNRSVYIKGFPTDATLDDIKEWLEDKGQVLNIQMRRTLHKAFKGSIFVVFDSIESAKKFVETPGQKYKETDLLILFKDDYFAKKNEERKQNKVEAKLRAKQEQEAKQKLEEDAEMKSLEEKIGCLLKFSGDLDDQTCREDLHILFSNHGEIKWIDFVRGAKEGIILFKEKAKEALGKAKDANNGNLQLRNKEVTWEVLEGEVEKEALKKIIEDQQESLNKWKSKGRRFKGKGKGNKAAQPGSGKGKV

SAFB2 = SAFB2 (Homo sapiens, UniProt Q14151)
Chain of SAFB2 (Q14151 380-500): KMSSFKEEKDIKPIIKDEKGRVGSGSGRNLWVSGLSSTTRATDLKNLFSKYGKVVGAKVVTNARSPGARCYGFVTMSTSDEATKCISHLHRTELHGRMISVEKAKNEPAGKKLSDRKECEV

RBM42 = target: T3, RBM42 (Homo sapiens, UniProt Q9BTD8)
T3 sequence: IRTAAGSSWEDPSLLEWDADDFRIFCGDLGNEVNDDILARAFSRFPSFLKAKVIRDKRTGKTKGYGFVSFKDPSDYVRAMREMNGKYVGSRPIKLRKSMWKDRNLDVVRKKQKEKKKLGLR

ROD1(1-2) = ROD1(1-2) (Homo sapiens, UniProt O95758)
Chain of ROD1(1-2) (O95758 40-280): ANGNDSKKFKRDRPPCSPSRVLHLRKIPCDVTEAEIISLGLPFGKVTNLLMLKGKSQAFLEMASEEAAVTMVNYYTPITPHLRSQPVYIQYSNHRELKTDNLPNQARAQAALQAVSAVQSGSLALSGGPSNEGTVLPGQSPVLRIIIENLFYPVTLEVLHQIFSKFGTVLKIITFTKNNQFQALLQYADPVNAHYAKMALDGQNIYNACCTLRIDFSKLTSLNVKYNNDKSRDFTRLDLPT

RBM9 = target: T4, RBM9 (Homo sapiens, UniProt O43251)
T4 sequence: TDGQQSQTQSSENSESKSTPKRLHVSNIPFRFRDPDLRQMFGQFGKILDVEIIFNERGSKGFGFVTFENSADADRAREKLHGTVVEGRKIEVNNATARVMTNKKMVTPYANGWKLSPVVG

NOVA1(1-2) = target: T5, NOVA1(1-2) (Homo sapiens, UniProt P51513)
T5 chain: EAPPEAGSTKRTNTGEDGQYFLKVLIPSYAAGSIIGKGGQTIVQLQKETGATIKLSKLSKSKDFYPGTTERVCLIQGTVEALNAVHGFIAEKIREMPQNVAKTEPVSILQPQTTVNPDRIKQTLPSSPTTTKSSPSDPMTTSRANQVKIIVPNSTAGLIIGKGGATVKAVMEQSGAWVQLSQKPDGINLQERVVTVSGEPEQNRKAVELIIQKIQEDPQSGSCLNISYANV

PPRC1 = target: T6, PPRC1 (Homo sapiens, UniProt Q5VV67)
T6 sequence: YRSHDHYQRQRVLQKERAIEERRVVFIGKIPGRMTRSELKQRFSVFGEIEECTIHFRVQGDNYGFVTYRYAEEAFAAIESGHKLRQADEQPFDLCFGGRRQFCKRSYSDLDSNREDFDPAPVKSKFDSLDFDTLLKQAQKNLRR

RBM26(1) = target: T7, RBM26(1) (Homo sapiens, UniProt Q5T8P6)
T7 sequence: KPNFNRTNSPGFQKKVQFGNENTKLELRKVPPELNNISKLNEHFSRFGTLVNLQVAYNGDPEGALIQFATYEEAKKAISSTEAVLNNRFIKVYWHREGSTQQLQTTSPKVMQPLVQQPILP

TIA1 = target: T8, TIA1 (Homo sapiens, UniProt P31483)
T8 sequence: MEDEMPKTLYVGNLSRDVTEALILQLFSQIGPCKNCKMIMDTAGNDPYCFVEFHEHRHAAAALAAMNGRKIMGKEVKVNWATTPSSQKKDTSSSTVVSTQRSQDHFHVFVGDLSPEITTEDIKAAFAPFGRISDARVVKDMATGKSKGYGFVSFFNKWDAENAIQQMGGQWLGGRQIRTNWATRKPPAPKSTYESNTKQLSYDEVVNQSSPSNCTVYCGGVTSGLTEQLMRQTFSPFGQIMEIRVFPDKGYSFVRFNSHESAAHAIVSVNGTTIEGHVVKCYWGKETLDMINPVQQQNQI

SETD1B = target: T9, SETD1B (Homo sapiens, UniProt Q9UPS6)
T9 sequence: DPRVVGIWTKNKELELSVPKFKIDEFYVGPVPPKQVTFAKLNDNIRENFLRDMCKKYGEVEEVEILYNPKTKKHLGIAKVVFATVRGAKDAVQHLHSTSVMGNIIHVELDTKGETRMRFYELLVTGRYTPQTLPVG

ADAR(2) = target: T10, ADAR(2) (Homo sapiens, UniProt P55265)
T10 sequence: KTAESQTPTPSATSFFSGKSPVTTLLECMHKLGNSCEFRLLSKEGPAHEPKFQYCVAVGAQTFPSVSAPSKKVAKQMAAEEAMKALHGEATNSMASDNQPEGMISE

RBM33 = target: T11, RBM33 (Homo sapiens, UniProt Q96EV2)
T11 sequence: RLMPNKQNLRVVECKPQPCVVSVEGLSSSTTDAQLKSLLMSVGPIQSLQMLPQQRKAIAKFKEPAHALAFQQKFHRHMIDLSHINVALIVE

RBM28(3-4) = target: T12, RBM28(3-4) (Homo sapiens, UniProt Q9NW13)
T12 sequence: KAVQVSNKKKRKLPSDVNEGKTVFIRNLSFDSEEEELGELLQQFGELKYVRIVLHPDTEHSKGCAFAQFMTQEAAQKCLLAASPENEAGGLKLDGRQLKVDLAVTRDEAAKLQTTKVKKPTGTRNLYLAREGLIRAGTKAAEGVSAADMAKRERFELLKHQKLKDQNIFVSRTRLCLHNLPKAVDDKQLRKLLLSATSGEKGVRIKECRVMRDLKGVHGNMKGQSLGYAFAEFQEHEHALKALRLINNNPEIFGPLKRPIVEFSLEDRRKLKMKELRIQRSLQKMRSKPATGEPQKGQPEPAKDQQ

RBM48 = target: T13, RBM48 (Homo sapiens, UniProt Q5RL73)
T13 sequence: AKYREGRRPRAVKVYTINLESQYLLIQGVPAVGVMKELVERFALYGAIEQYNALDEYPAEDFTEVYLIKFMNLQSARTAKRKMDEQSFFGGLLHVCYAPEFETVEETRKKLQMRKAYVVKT

Kanadaptin = target: T14, Kanadaptin (Homo sapiens, UniProt Q9BWU0)
T14 sequence: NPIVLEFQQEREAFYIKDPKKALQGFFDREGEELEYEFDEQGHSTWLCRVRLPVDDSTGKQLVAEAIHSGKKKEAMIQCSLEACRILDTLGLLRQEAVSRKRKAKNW

ZNF638 = target: T15, ZNF638 (Homo sapiens, UniProt Q14966)
T15 sequence: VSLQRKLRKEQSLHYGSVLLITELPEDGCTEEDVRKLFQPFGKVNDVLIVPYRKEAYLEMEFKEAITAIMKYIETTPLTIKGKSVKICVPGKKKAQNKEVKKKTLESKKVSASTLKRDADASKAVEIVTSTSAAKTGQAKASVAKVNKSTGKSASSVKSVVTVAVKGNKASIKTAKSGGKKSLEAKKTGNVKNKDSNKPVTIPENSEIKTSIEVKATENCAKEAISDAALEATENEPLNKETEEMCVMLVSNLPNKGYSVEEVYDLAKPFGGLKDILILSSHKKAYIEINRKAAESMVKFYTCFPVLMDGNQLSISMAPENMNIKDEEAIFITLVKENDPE

PKR(1-2) = PKR(1-2) (Homo sapiens, UniProt P19525)
Chain of PKR(1-2) (P19525 1-186): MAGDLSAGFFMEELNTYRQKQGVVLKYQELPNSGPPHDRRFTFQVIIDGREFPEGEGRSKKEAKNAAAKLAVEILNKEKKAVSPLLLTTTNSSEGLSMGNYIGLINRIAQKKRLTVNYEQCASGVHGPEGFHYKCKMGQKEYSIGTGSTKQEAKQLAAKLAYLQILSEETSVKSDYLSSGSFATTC

ADAR(3) = target: T16, ADAR(3) (Homo sapiens, UniProt P55265)
T16 sequence: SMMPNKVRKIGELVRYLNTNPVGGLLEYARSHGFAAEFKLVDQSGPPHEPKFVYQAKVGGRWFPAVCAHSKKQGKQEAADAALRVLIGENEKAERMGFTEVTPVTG

DDX9(1)/DHX9 = DDX9(1)/DHX9 (Homo sapiens, UniProt Q08211)
Chain of DDX9(1)/DHX9 (Q08211 1-89): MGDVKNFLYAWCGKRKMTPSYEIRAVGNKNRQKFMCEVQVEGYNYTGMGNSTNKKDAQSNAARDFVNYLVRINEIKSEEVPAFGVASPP

| Sequence | binding signal (RBM19(5-6)) [fluorescence intensity] | binding signal (SSB) [fluorescence intensity] | binding signal (SAFB2) [fluorescence intensity] | binding signal (RBM42) [fluorescence intensity] | binding signal (ROD1(1-2)) [fluorescence intensity] | binding signal (RBM9) [fluorescence intensity] | binding signal (NOVA1(1-2)) [fluorescence intensity] | binding signal (PPRC1) [fluorescence intensity] | binding signal (RBM26(1)) [fluorescence intensity] | binding signal (TIA1) [fluorescence intensity] | binding signal (SETD1B) [fluorescence intensity] | binding signal (ADAR(2)) [fluorescence intensity] | binding signal (RBM33) [fluorescence intensity] | binding signal (RBM28(3-4)) [fluorescence intensity] | binding signal (RBM48) [fluorescence intensity] | binding signal (Kanadaptin) [fluorescence intensity] | binding signal (ZNF638) [fluorescence intensity] | binding signal (PKR(1-2)) [fluorescence intensity] | binding signal (ADAR(3)) [fluorescence intensity] | binding signal (DDX9(1)/DHX9) [fluorescence intensity] |
| --- | --- | --- | --- | --- | --- | --- | --- | --- | --- | --- | --- | --- | --- | --- | --- | --- | --- | --- | --- | --- |
| UGAGGUAGUAGGUUGUAUAGUU | 39.6 ± 0.516 | 76.1 ± 6.81 | 130 ± 21.8 | 57.7 ± 4.36 | 49.2 ± 4.26 | 693 ± 16.3 | 27.6 ± 0.799 | 24.9 ± 1.13 | 395 ± 44.7 | 584.8 ± 5.47 | 21.4 ± 1.84 | 21.92 ± 0.0141 | 24.2 ± 0.735 |  |  |  |  |  |  |  |
| UGAGGUAGUAGGUUGUGUGGUU | 318.4 ± 2.5 | 686 ± 34.9 | 826.5 ± 2.57 | 613 ± 9.75 | 562 ± 23.1 | 1610 ± 18 | 134 ± 4.86 | 155 ± 53.3 | 1560 ± 215 | 871 ± 40.8 | 24.2 ± 1.14 | 22.6 ± 1.85 | 32.8 ± 1.94 | 135 ± 19.4 | 128 ± 27.9 | 62.8 ± 3.11 | 57.9 ± 2.93 | 53.5 ± 3.56 | 31.8 ± 4.56 | 68.5 ± 11.3 |
| CAGUGCAAUGAUGAAAGGGCAU | 110 ± 1.73 | 324 ± 18.3 | 298 ± 17.8 | 187 ± 2.13 | 116 ± 66.5 | 1850 ± 25.3 | 260.9 ± 1.94 | 43 ± 4.72 | 478 ± 6.75 | 537.8 ± 3.27 |  | 22 ± 1.29 | 26.1 ± 1.95 | 25.9 ± 2.84 | 51.01 ± 0.233 |  | 33.6 ± 1.92 |  |  |  |
| AGAGGUAGUAGGUUGCAUAGUU | 122 ± 10.5 | 587.4 ± 5.08 | 328.4 ± 1.94 | 231 ± 13.5 | 339 ± 66.7 | 2720 ± 95.4 | 318 ± 18.7 | 97 ± 3.22 | 1530 ± 59.8 | 1240 ± 50.7 | 20.2 ± 1.15 | 23.9 ± 0.346 | 28.3 ± 2.28 | 54.1 ± 1.09 | 90.1 ± 12.4 | 33.9 ± 1.02 | 29.21 ± 0.262 | 24.8 ± 1.68 | 24.2 ± 0.771 | 29.6 ± 4.33 |
| UAGCUUAUCAGACUGAUGUUGA | 23.1 ± 1.03 | 22.6 ± 3.15 | 54.58 ± 0.247 | 21 ± 0.962 |  | 916 ± 20.1 |  |  | 31 ± 1.68 | 631 ± 33.9 |  | 23.2 ± 3.02 |  |  |  |  |  |  |  |  |
| UGAGGUAGUAGGUUGUAUGGUU | 231.1 ± 1.89 | 770 ± 38.1 | 488.9 ± 0.622 | 362 ± 5.61 | 367 ± 26.4 | 1940 ± 112 | 90.1 ± 7.43 | 134 ± 3.36 | 1460 ± 57.5 | 1030 ± 40.8 | 22.4 ± 0.396 | 22.7 ± 0.559 | 40.1 ± 0.601 | 77 ± 4.09 | 94.7 ± 35.8 | 47.3 ± 6.22 | 38.3 ± 1.35 | 28.7 ± 2.65 | 30.3 ± 3.34 | 49.7 ± 9.25 |
